Structures are written as SMILES.

The subject of the test is RIVA. Put plainly: growth inhibition by drug alone (1 - RLU/untreated control) (fraction); higher = stronger inhibition. Conditions: 100 nM; time (day): 4; 177Lu-lilotomab satetraxetan 0 ug/ml. An outline of the steps:
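Growth inhibition was calculated from RealTime-Glo RLU against untreated no-drug wells. Values equal 1 − RLU/mean of 48 untreated no-drug wells per plate, read daily from day 3 after 1 h at 37°C. RIVA and U-2932 cells, with or without 18 h pretreatment by a radiolabelled anti-CD37 antibody conjugate (~600 MBq/mg; 0.5 µg/ml RIVA, 1 µg/ml U-2932), were washed and plated at 3,000 cells/well on compound-printed plates at 10/100 nM (RIVA) or 10/1,000 nM (U-2932).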
In the case of `COc1ccc(S(=O)(=O)Nc2cccnc2Nc2ccc(O)cc2)cc1`, the “growth inhibition by drug alone” value was -0.364.
In the case of `C[C@]12CCC(=O)C=C1CC[C@@H]1[C@@H]2[C@@H](O)C[C@@]2(C)[C@H]1CC[C@]2(O)C(=O)CO` [Hydrocortisone (Cortisol)], the “growth inhibition by drug alone” value is -0.297.
To `COc1cc(OC2CCN(C)CC2)ccc1Nc1ncc2c(n1)n(C1CCCC1)c(=O)n2C` belongs -0.553; to `Nc1nc(F)nc2c1ncn2[C@@H]1O[C@H](CO)[C@@H](O)[C@@H]1O` [Fludarabine (Fludara)], -0.213; to `Nc1nc(Nc2ccc(S(N)(=O)=O)cc2)nn1C(=O)c1c(F)cccc1F`, -0.0559.
To `Nc1ncn([C@@H]2O[C@H](CO)[C@@H](O)[C@H]2O)c(=O)n1` [Azacitidine (Vidaza)] belongs -0.332.
To `COc1cc2nccc(Oc3ccc(NC(=O)NC4CC4)c(Cl)c3)c2cc1C(N)=O` [E7080 (Lenvatinib)] belongs -0.192.
Turning to `Nc1ccn([C@@H]2O[C@H](CO)[C@@H](O)[C@@H]2O)c(=O)n1` [Cytarabine], the “growth inhibition by drug alone” value amounted to 0.0413.
For the compound `Nc1cccc2c1C(=O)N(C1CCC(=O)NC1=O)C2=O` (configuration not stated) [Pomalidomide], the “growth inhibition by drug alone” value is -0.115.
As to `CN(C)c1nc(N(C)C)nc(N(C)C)n1` [Altretamine (Hexalen)], the “growth inhibition by drug alone” value was -0.424.
Turning to `Cc1[nH]c(/C=C2\C(=O)Nc3ccc(S(=O)(=O)N(C)c4cccc(Cl)c4)cc32)c(C)c1C(=O)N1CCN(C)CC1`, the “growth inhibition by drug alone” value is -0.305.
The same measure for `O=C(O[C@@H]1Cc2c(O)cc(O)cc2O[C@@H]1c1cc(O)c(O)c(O)c1)c1cc(O)c(O)c(O)c1` [(-)-Epigallocatechin gallate]: -0.43.

Source of the values: the supplement of paper PMC6897291.
